In the library only some 3.8% were active in any assay of this set; here they are far more common.
ADAM10 inh – inhibitors of human ADAM10; O14672; recombinant ADAM10, EDANS/DABCYL FRET peptide cleavage, 3 h; inhibition, % at 7 µM; hit rate 0.62% among 370,000; AID 720582;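 active = inhibition above a per-campaign cutoff equal to the mean of compounds falling between control-based bounds plus 3 SD, cut at about 20% in these data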;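 also: 0% = DMSO wells while the 100% control is not disclosed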
FGF22 binding – FGF22 (human) thermal shift binding; hit rate 1.5% among 340,000; AID 651658; recombinant FGF22 thermal shift, SYPRO orange fluorescence; percent of sucrose octasulfate shift, DMSO zero; Q9HCT0; activity (Tm shift, normalised), % at 9.99 µM;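 active = mean Tm shift, scaled 0 neutral to 100 positive control, at about 1.3% or above, every replicate too, limit read from the data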
Target sequence (Q9HCT0 whole entry, looked up): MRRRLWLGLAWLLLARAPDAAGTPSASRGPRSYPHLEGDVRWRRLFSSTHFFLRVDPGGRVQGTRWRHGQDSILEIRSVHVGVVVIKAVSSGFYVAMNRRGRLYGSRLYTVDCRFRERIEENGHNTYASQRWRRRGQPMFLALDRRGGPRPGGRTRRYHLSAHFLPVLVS
Ecoli rRNA inh – inhibits bacterial ribosomal RNA function over humanized ribosomes; E. coli WT GFP vs humanized-ribosome RFP mutants, fluorescence, 24 h; active compounds read low; DMSO median 0, no signal -100; GFP signal change (wild-type ribosome), % (no concentration beside the values); hit rate 1.6% among 350,000;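 active = significant combined selectivity score with lowered wild-type GFP, culture density cut under 30%, mutant RFP and density less affected; inactive = any of these conditions unmet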
ADAM17 inh – inhibits human ADAM17; hit rate 0.83% among 370,000; AID 720648; recombinant ADAM17, EDANS/DABCYL FRET peptide cleavage; P78536; inhibition, % at 6.95 µM;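 active = inhibition above the mean of compounds lying between control limits plus 3 SD, set per campaign, cut at about 8.5% in these data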;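 also: 0% = DMSO-only wells as the low control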
proKLK7 act – activates the human kallikrein-7 zymogen | hit rate 0.9% among 370,000 | AID 652039 | activation, % at 7 µM | purified proKLK7, EDANS-DABCYL substrate fluorescence; 100% is mature enzyme control, 0% vehicle | P49862;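 active = activation above the mean of all tested compounds plus 3 SD, computed per campaign excluding outliers beyond control limits, cut at about 13% in these data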
Target sequence (P49862 whole entry, looked up): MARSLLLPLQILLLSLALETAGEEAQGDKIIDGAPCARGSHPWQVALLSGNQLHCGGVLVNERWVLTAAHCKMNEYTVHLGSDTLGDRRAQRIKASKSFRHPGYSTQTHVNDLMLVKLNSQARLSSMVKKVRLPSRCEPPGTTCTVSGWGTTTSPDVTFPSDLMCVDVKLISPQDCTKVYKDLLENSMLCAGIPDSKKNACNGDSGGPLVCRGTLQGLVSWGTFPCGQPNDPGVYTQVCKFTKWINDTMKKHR
Starred values were filed as active, the others as inactive; . = no result shown.

SMILES	ADAM10 inh	FGF22 binding	Ecoli rRNA inh	ADAM17 inh	proKLK7 act
CCn1cc(CN2CCN(Cc3ccsc3)C(CCO)C2)cn1 (stereo unspecified)	-3	44*	12	-1	0
c1csc(-c2nnsc2-c2nc3ccccc3[nH]2)c1	-7	.	.	-4	-1
CN(C)CCCNC(=O)C[C@H]1CC[C@H](NC(=O)Cc2cccnc2)[C@@H](CO)O1	.	0	1	.	.
CCOc1ccc(C(=O)Nc2nnc(NC(=S)Nc3ccccc3)s2)cc1	10	0	11	6	0
Cc1ccc2sc(NNC(=O)c3cc(-c4cccs4)nc4ccccc34)nc2c1C	-128	0	1	-32	4
O=C(C1CCOCC1)N1CC(=O)N2[C@H](C1)[C@H](c1ccc(C#CC3CCCCC3)cc1)[C@@H]2CO	.	-1	1	.	.
CC(C)N(C(=O)[C@H]1C[C@H](CC(=O)NCCC2=CCCCC2)C(=O)N2CCc3c([nH]c4cc(-c5ccco5)ccc34)[C@]12C)C(C)C	-496	0	21	-149	-4
COc1cc(N2C(=O)c3ccccc3C2=O)c(Cl)cc1C(=O)OCC(=O)N(C)C	-19	43*	16	-6	1
Cc1c(C(=O)NNc2c(Cl)cccc2Cl)n(C)oc1=O	-4	0	-22*	-1	0
C[C@@H]1CN([C@H](C)CO)S(=O)(=O)c2ccc(-c3ccncc3)cc2O[C@H]1CN(C)C(=O)Nc1ccc(C(F)(F)F)cc1	.	0	-7	.	.
Cn1c(C(=O)O)c(CC(=O)N2CCC(Cc3ccccc3)CC2)c2ccccc21	-13	0	-26*	-6	1
CCC(CO)n1c(=S)[nH]c2cc(OC)c(OC)cc2c1=O (stereo unspecified)	3	0	-22*	1	0
COc1ccc(-n2cc(-c3ccccc3)[n+]3c2CCCCC3)cc1	-3	0	-30*	-3	0
Cc1ccc(NC(=O)c2cnccn2)cc1S(=O)(=O)N1CCCCCC1	0	43*	1	1	0
COc1ccccc1/C=C/C(=O)N1CCC(c2ccccc2)C1 (stereo unspecified)	-23	0	-23*	-6	-1
COc1cccc(C(=O)NCCSCc2c(F)cccc2Cl)c1	6	0	-37	-2	-1
COc1ccc(NC(=O)CN2CCN(c3nc(-c4cccc(OC)c4)cs3)CC2)cc1	20*	.	.	9	0
CCC(=O)N1CCC2(CC1)CN(C(=O)c1cnccn1)[C@@H](CO)c1c2c2ccc(OC)cc2n1C	.	0	2	.	.
CS(=O)(=O)N1CC(=O)N2[C@@H](CO)[C@H](c3ccc(C#CCc4ccccc4)cc3)[C@@H]2C1	.	1	0	.	.
COc1cccc(-c2c(-c3cc(OC)cc(OC)c3)n(C)c3ccc(-c4ccc(OC)nc4)cc23)c1	2	44*	2	-2	-1
COc1ccc(NC(=O)N(C)C[C@H]2OCCCC[C@@H](C)Oc3ccc(NS(=O)(=O)c4c(C)noc4C)cc3C(=O)N([C@H](C)CO)C[C@H]2C)cc1	.	-1	1	.	.
Cc1cccc2nc(CSc3ccccc3N)cn12	-2	.	.	-3	0
C[C@@H]1CN([C@@H](C)CO)C(=O)c2cccc(NC(=O)c3ccc(-c4nccs4)cc3)c2O[C@@H]1CN(C)S(=O)(=O)c1ccc(Cl)cc1	.	0	3	.	.
CC(=O)NN1C(=O)c2ccc3c4c(ccc(c24)C1=O)C(=O)N(NC(C)=O)C3=O	-2	0	-22*	-3	-1
COc1ccc(NC(=O)Cn2nnc(-c3ccccc3N)n2)cc1OC	1	.	-10	-1	0
SMILES	ADAM10 inh	FGF22 binding	Ecoli rRNA inh	ADAM17 inh	proKLK7 act
COc1cccc(NC(=O)c2ccc(S(=O)(=O)N3CCCC3)cc2)c1	1	1	-17	-1	1
O=C(c1ccccc1)c1c(O)nc(-c2ccccc2)n(-c2ccccc2)c1=O	3	0	-25*	-2	0
CCC(=O)c1ccc(OCC(=O)NC2CCCC2)cc1	-10	0	2	-4	0
CCC(=O)Nc1ccc2c(c1)C(=O)N(C)C[C@@H](OC)[C@H](C)CN(Cc1ccccn1)[C@@H](C)CO2	.	0	-1	.	.
COc1ccc(-c2ccc3n(c2=O)C[C@@H]2[C@@H](CO)[C@H](C(=O)N(C)C)[C@H]3N2C(=O)c2cnccn2)cc1	.	.	1	.	.
CN1CCC(OC2c3ccccc3CCc3ccccc32)CC1	-10	0	-10	4	0
O=C1c2[nH]nc(-c3ccccc3)c2C(c2ccccc2)N1c1ccccc1 (stereo unspecified)	9	43*	4	6	0
CCOC(=O)C(=O)Cc1cccnn1	-24	43*	.	-8	2
CS(=O)(=O)c1cccc(C(=O)Nc2cccc(-c3nc4ccccc4[nH]3)c2)c1	7	0	-19*	0	0
CO[C@H]1CN(C)C(=O)c2ccc(NC(=O)Nc3cc(F)ccc3F)cc2OC[C@H](C)N(C(=O)c2cnccn2)C[C@@H]1C	.	.	-5	.	.
O=C1CSC(=S)N1N=Cc1cccc2ccccc12	-10	0	-6	-7	0
Cc1nc(-c2ccccn2)nc(SCC(=O)c2ccccc2)c1Cl	2	0	-23*	-2	0
CCC(=O)Nc1cccc(NC(=S)NC(=O)c2cccc(C)c2)c1	-1	0	-17*	2	0
O=C(Nc1ccc(OC(F)(F)F)cc1)N1CCN(c2ccnc3cc(Cl)ccc23)CC1	3	0	-29*	7	0
CCOC(=O)c1sc(NC(=O)C2CCCCC2)nc1C	4	0	-30*	-1	0
COc1ccc(/C=N/NC(=O)c2cccc(NC(=O)c3ccccc3Cl)c2)cc1OC	-13	43*	-14	-5	0
O=C(c1ccncc1)N1CC2(C1)[C@@H](c1ccccc1)[C@@H](CO)N2C(=O)CC1CC1	.	0	3	.	.
NC(=O)c1ccccc1NC(=O)CN1CCCCCC1	-2	0	9	-5	1
CCc1nnc(NC(=O)c2ccc(OCc3c(C)noc3C)c(OC)c2)s1	-4	43*	9	-1	1
COc1ccc(OC)c(NC(=O)COc2ccc(S(=O)(=O)N3CCCC3)cc2)c1	6	0	-8	-1	0
C=CCn1c(SCc2c(C(=O)OC)sc(N)c2C(=O)OC)nnc1-c1ccc(Br)cc1	20*	.	.	4	0
